In PubChem BioAssay (NCI) one finds growth data, which are given here for eight compounds.

About 83,000 compounds went through this panel and 20% of them were active in at least one assay; those are over-represented in the sample as a whole.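 Plates (96-well) were seeded with cells, treated with compound at one concentration, and incubated for 48 hours before percent growth was determined.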 Unmarked numbers belong to inactive results. Activity calls are given as the source filed them. How the source made its calls: active means growth percent below 10; inactive means the rest.

What all share (assay): NCI-60 one-dose screen, 48 h (100 = growth as untreated, 0 = no growth, -100 = all killed)
Details in all cases: 10 µM

Test [1] concerns NCI-H23 lung.
The subject of test [2] is NCI-H226 lung.
The test system of test [3] is NCI-H322M lung.
Test [4] concerns HOP-62 NSCLC.
The test system of test [5] is NCI-H460 lung.
The test system of test [6] is NCI-H522 lung.
Test [7] deals with A549/ATCC NSCLC.
Test [8] deals with 786-0 renal.
Test [9] has as its system DU-145 prostate.
Test [10] has as its system K-562 leukemia.
For test [11], the system named is MALME-3M melanoma.
The test system of test [12] is MDA-MB-231 breast.
For test [13], the system named is RXF 393 renal.
Test [14] concerns SF-268 CNS.
Test [15] deals with SF-295 CNS.
The subject of test [16] is SF-539 CNS.
For test [17], the system named is UACC-257 melanoma.
Test [18] relates to M14 melanoma.
Test [19] relates to HCT-15 colon.
Test [20] deals with COLO 205 colon.

As to `COc1ccc(-c2nn(-c3cccc(NC(=O)Nc4ccccc4)c3)cc2-c2ccncc2)cc1Cl`, the growth in test [1] was 42.6%; in test [2], 70.6%; in test [3], 39.5%; in test [4], 46%; in test [5], 4.93% (active); in [6], 5.77% (active). In addition, the growth is -4.41% (active) in test [7]; 42.2% in test [8]; 50.1% in test [9]; 10.4% in [10]; 17.9% in test [11]; -9.47% (active) in test [12]. The growth is -59.3% (active) in test [13]; 27.9% in test [14]; -7.17% (active) in test [15]; -59.1% (active) in [16]; -32.9% (active) in [17]; 9.94% (active) in [18]. For the same compound, in test [19], the growth is 16.6%.

Consider `O=C1C(=O)c2ccccc2C(O)=C1CCCc1ccc(C2CCCCCC2)cc1`, for which the growth is 23.4% in [1]; 37.6% in [2]; 23.7% in [3]; 40.8% in test [4]; 11.6% in [5]; 42% in test [6]. Also, the growth is 22.7% in test [7]; 55.7% in test [8]; 44% in test [9]; 23.7% in [10]; 13.5% in test [11]; 68.4% in test [12]. For the same compound, the growth in test [13] is 68.1%; in test [14], 53.9%; in test [15] it was -0.205% (active); in [16], 37.9%; in test [17] it was 44%; in test [18] it was 49.3%. The growth in [19] was 25.2%.

Consider `C=C(NC(=O)C(=C)NC(=O)c1csc(C2=NC3c4csc(n4)C4NC(=O)c5csc(n5)C(C(C)(O)C(C)O)NC(=O)C5CSC(=N5)/C(=C/C)NC(=O)C(C(C)O)NC(=O)c5csc(n5)C3(CC2)NC(=O)C(C)NC(=O)C(=C)NC(=O)C(=C)NC(=O)C(C(C)C)NC2C=Cc3c(C(C)O)cc(nc3C2O)C(=O)OC4C)n1)C(N)=O` (stereo not given), for which the growth was 11.1% in test [1]; -26.3% (active) in test [2]; 45.9% in test [3]; 2.24% (active) in test [4]; 1.43% (active) in test [5]; -39.1% (active) in test [6]. Besides, the growth is 31.7% in [7]; -10.4% (active) in test [8]; -23% (active) in [9]; -11.3% (active) in [10]; -64.6% (active) in [11]; 29.7% in test [12]. The growth in [13] was 16.9%; in [14], 21.5%; in test [15] it was 26.6%; in test [16], -22.5% (active); in test [17] it was 24.2%; in [18] it was -29.5% (active). In addition, the growth in test [19] was -23.7% (active).

Turning to `COc1ccc(C(=O)/C=C/c2cc(-c3cc(OC)c(OC)c(OC)c3)n[nH]2)cc1`, the growth was 87.3% in test [1]; 53.3% in [2]; -6.79% (active) in [3]; 17.6% in test [4]; 2.79% (active) in test [5]; -0.12% (active) in test [6]. Moreover, the growth in test [7] was 34.5%; in [8] it was 10.4%; in test [9], 26.3%; in test [10], 5.85% (active); in test [11], 69%; in test [12] it was 38.5%. Further, the growth was 30.1% in [13]; 31.2% in test [14]; -23.8% (active) in test [15]; -25.6% (active) in test [16]; 70.8% in [17]; 54.6% in test [18]. Besides, the growth in [19] is 8.52% (active).

On to `COc1cc(NC(=O)CCSc2nc3ccc(Cl)cc3c(=O)n2Cc2ccccc2)cc(OC)c1OC`, for which the growth in test [1] was 93.5%; in test [2] it was 31.1%; in test [3], 83.1%; in [4], 57.2%; in test [5] it was 81.8%; in test [6], -9.19% (active). Further, the growth was 59.3% in test [7]; 93.2% in [8]; 108% in test [9]; 67.1% in [10]; 84.3% in test [11]; 51.2% in test [12]. In addition, the growth in test [13] is 57.2%; in test [14] it was 95.1%; in test [15], 66.2%; in [16] it was 26.8%; in test [17], 61%; in test [18], 75.2%. The growth in test [19] is 72.5%.

In the case of `CC(=O)O[C@]1(C)CC[C@H]2[C@H](CNCCc3ccc(Cl)cc3)C(=O)O[C@@H]2C2=C(C)C(=O)C[C@H]21`, the growth in [1] is 102%; in test [2], 94.9%; in [3], 91.9%; in test [4] it was 94%; in [5], 106%; in [6], -33.4% (active). Moreover, the growth in test [7] is 85.6%; in test [8], 96.6%; in [9], 89.4%; in [10] it was 79.4%; in [11], 84.2%; in test [12] it was 90.5%. Besides, the growth in [13] was 115%; in [14] it was 91%; in test [15], 105%; in test [16] it was 106%; in test [17], 76.4%; in [18], 88.4%. The growth in test [19] is 88.4%.

Turning to `Cc1cs/c(=N\NC(=O)c2cc(-c3cc4ccccc4o3)nn2-c2ccccc2)n1-c1ccccc1`, the growth is 85.9% in test [1]; 91.3% in test [2]; 93.5% in test [3]; 97.9% in [4]; 97.1% in test [5]; 86.4% in [6]. Besides, the growth was 88.4% in [7]; 91.4% in test [8]; 98.3% in test [20]; 94.2% in test [10]; 99.5% in [11]; 84% in [12]. Further, the growth in test [14] was 92.5%; in test [15], 85%; in test [16] it was 106%; in test [18], 95.8%; in test [19] it was 96.6%.

In the case of `Cc1cc(C)c(NC(=O)c2sc3nc4c(cc3c2N)C(=O)CCC4)c(C)c1`, the growth was 33% in test [1]; 77.1% in test [2]; 56.3% in test [3]; 36.9% in test [4]; 6.43% (active) in [5]; -14.7% (active) in test [6]. The growth in [7] was 23%; in [8], 30.4%; in test [9], 10%; in test [10], 19.8%; in test [11], 42.1%; in [12], 35.7%. Moreover, the growth was -6.66% (active) in test [13]; 38.6% in [14]; -11.3% (active) in test [15]; -6.5% (active) in [16]; 48.7% in test [17]; 16.4% in test [18]. Also, the growth in test [19] was 31.8%.
